# Compounds with a hit are over-represented: about 11% of the library has one in this group of screens.
# G9a block = qHTS Assay for Inhibitors of Histone Lysine Methyltransferase G9a; Histone-lysine N-methyltransferase EHMT2 (Homo sapiens), Q96KQ7; G9a H3K9 monomethylation, AlphaScreen, 2 h; Potency, µM (doses to about 102 µM), for the others: top-dose activity, negative = inhibition, most hits filed as inhibitors; 8.8% of 350,000 active; AID 504332, 2011; note: % is set by controls: 0 for no effect and ±100 for the full control effect; nearly all actives have a fitted effect of over 75% in size
#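 Quantitative HTS format: methyltransferase activity on a biotin-tagged H3K9 peptide is measured by AlphaScreen, using a rabbit anti-monomethyl-H3K9 antibody with streptavidin donor and anti-IgG acceptor beads. Final levels are 20 nM enzyme, 500 nM peptide, 20 uM SAM; 2 h RT.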
# JMJD2A Tudor = qHTS Assay for Inhibitors of JMJD2A-Tudor Domain; Lysine-specific demethylase 4A (Homo sapiens), O75164; AlphaScreen JMJD2A-Tudor / H3K4me3 peptide binding; Potency, µM (top dose mostly 114 µM), for inactives: top-dose activity change, negative = inhibition, actives largely listed as inhibitors; 4.4% of 390,000 active; note: % is set by controls: 0 for no effect and ±100 for the full control effect; nearly all actives have a fitted effect of over 50% in size
# HP1b binding inh = HTS for Inhibitors of HP1-beta Chromodomain Interactions with Methylated Histone Tails; 0.56% of 390,000 active; AlphaScreen HP1-beta / biotin-H3K9me3 peptide binding; AID 540317, 2011; Potency, µM (titrated, usually from 114 µM), inactives show at the top dose activity change, negative = inhibition, hits mostly inhibitors; note: nearly all actives have a fitted effect of over 70% in size
#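 Compound inhibition of the preformed complex between 50 nM HP1-beta and 50 nM biotinylated H3K9me3 peptide was read by AlphaScreen. Buffer was PBS pH 7.4 with 0.01% Tween-20. Incubations ran 30 min at room temperature, with 10 ug/mL donor/acceptor beads.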
# BAZ2B inh = qHTS Assay for Inhibitors of BAZ2B | Potency, µM (doses to about 114 µM), inactives show at the top dose activity change, negative = inhibition, hits mostly inhibitors | 4.4% of 360,000 active | AlphaScreen BAZ2B-H3K14Ac peptide displacement | AID 504333, 2011; note: % is set by controls: 0 for no effect and ±100 for the full control effect; nearly all actives have a fitted effect of over 60% in size
# Target sequence (Q9UIF8 whole entry, looked up): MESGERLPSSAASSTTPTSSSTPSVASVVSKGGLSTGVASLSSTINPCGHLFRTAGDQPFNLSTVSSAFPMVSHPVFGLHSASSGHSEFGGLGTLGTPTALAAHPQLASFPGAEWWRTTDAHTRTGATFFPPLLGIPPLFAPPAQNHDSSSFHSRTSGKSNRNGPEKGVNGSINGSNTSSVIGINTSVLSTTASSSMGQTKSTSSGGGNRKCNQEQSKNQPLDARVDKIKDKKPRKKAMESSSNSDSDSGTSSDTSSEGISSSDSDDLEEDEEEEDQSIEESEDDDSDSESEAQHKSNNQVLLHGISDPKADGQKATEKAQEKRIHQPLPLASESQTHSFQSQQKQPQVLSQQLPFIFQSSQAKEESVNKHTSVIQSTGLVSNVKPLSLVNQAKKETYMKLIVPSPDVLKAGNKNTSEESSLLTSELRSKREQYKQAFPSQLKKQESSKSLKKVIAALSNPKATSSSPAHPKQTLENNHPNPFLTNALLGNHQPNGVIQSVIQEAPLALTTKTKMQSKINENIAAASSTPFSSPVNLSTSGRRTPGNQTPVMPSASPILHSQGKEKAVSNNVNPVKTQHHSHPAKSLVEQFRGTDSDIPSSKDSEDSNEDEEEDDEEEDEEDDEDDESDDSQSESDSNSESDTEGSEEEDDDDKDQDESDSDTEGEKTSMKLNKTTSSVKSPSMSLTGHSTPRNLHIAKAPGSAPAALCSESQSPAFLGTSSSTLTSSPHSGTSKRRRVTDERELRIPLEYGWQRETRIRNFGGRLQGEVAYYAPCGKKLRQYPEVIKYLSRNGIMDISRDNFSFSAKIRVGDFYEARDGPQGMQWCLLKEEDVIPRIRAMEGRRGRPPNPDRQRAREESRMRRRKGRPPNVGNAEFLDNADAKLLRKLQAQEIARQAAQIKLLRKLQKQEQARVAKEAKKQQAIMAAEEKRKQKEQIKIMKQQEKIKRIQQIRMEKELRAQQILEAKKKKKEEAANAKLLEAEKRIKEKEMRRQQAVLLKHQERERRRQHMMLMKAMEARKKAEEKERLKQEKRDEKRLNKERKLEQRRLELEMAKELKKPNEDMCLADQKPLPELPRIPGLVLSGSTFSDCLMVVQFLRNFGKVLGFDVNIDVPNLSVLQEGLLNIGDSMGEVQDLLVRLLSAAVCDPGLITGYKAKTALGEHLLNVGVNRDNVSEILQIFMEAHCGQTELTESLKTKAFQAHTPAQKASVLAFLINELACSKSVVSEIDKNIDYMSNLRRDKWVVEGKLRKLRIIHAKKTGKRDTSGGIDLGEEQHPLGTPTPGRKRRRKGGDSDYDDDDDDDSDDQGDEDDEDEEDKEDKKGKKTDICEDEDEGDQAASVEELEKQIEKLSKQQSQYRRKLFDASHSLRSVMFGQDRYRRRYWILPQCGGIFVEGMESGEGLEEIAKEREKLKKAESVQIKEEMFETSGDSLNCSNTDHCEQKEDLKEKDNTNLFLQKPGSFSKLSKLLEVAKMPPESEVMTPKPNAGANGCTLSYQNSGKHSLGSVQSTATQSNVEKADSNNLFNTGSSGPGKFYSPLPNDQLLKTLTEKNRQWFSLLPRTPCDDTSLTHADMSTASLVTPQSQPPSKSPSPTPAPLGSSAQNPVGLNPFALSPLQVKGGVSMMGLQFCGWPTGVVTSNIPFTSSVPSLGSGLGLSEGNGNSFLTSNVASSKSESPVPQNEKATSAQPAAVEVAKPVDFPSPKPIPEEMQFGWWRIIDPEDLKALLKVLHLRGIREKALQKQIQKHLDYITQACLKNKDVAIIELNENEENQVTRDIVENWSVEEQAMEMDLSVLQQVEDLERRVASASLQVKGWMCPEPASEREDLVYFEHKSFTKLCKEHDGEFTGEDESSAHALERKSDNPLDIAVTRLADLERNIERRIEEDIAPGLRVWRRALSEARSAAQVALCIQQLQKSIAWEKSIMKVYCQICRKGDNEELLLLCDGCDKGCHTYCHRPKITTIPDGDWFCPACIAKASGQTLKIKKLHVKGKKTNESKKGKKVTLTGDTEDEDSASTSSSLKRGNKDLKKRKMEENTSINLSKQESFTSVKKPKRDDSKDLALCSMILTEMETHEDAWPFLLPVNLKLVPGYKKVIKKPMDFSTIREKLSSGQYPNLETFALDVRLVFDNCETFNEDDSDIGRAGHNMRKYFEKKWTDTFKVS
#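 AlphaScreen displacement of biotin-H3(5-23)K14Ac peptide (50 nM final) from BAZ2B (50 nM final) in PBS pH 7.4, 0.01% Tween-20; complex preformed 30 min RT, then compounds (top 110 uM) 30 min RT, beads 20 min dark.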
# L3MBTL1 block = qHTS Assay for the Inhibitors of L3MBTL1; Lethal(3)malignant brain tumor-like protein 1 (Homo sapiens), Q9Y468; AlphaScreen L3MBTL1–H3K9me1 peptide binding; Potency, µM (titrated, usually from 57.1 µM), without a hit: top-dose activity, negative = inhibition, hits mostly inhibitors; 0.66% of 230,000 active; note: % is set by controls: 0 for no effect and ±100 for the full control effect; nearly all actives have a fitted effect of over 60% in size
#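 AlphaScreen proximity signal between nickel-chelate acceptor and streptavidin donor beads (final 10 ug/mL) reports binding of 50 nM L3MBTL1 to 75 nM biotin-H3 K9me1 peptide; complex incubated with compounds 30 min at room temperature; cefsulodin titration as control.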
# * marks the source's active call; other numbers are inactive results; ? = inconclusive; · = not tested or not shown; [ ] = dose if it differs, or a comment. Calls come from the whole dose curve; as a rule, active = well fitted inhibition curve with a large enough effect; inconclusive = small, poorly fitted or top-dose-only effect; inactive = no such curve, though single readings can be large or run the other way. Potency is the fitted concentration of half-maximal effect.
SMILES,G9a block,JMJD2A Tudor,HP1b binding inh,BAZ2B inh,L3MBTL1 block
COc1cc2cc3c(N)c(C(=O)Nc4sc(C)c(C)c4C#N)sc3nc2cc1OC,-39%[59 µM],79µM*,?,56µM*,3.2µM*
N[C@H](Cc1ccc(O)cc1)C(=O)O,30%[59 µM],·,·,·,·
O=C(NN1C(=O)/C(=C/C=C/c2ccco2)SC1=S)c1ccccc1O,·,8.9µM*,13µM*,13µM*,1.3µM*
CC1=NN(c2cccc(C(=O)O)c2)C(=O)/C1=C\C=C/c1ccccc1,40µM*,?,?,?,·
Cc1cc(C)cc(N(CC(=O)NCc2ccco2)C(=O)CCC(=O)Nc2ccccn2)c1,-14%,-14%,?,-10%,-4%
O=[N+]([O-])c1ccc(Sc2nnnn2-c2ccccc2)c(Cl)c1,50µM*,?,?,?,·
CCC1(CC)NC(=O)N(CC(=O)Nc2sc3c(c2C(N)=O)CCC3)C1=O,-2%[12.7 µM],?,5%,50µM*,·
Nc1c(Cl)cc2c(c1Br)Cc1ccccc1-2,·,-8%,9%[57 µM],·,·
CC1C(=O)N(S(=O)(=O)c2ccc([N+](=O)[O-])cc2)[C@H]1c1ccc2ccccc2c1 (some centres undefined),·,-20%,0%,·,·
COc1cc(Cl)c(S(=O)(=O)NCCc2c(C)[nH]c3c(C)cccc23)cc1Cl,-27%[59 µM],50µM*,-21%,32µM*,·
O=C(NNC1CC(=O)N(c2ccc(F)cc2)C1=O)c1cccnc1 (centres undefined),13µM*,6%,39%,-11%,·
CNC(=O)C1CCC(Cn2c(=O)c3sccc3n(Cc3ccccc3)c2=O)CC1 (centres undefined),2%[59 µM],-3%,37%,2%,·
Cc1ccc(NS(=O)(=O)c2cc3c(cc2-c2ccsc2)NC(=O)CO3)cc1C,·,-29%,·,·,·
C/C=C/C(=O)Nc1cccc(C2=NOC3(C2)C[C@H](C(N)=O)N(C(=O)c2ccccc2C(=O)c2ccccc2)C3)c1 (some centres undefined),25%[12.7 µM],·,·,-9%,·
Cc1nn(-c2cccc(Cl)c2)c2nc(-c3ccco3)cc(C(=O)O)c12,10µM*,-27%,11%,?,·
O=C1COc2ccc(C(=O)NC3CC3)cc2N1,18%[59 µM],-14%,26%,-5%,·
Cc1ccc(NS(=O)(=O)c2ccc3c(c2)[C@H]2C=CC[C@H]2[C@@H](c2ccc(F)cc2)N3)cc1C,5.6µM*,?,-8%,?,·
Cc1cccc(/N=C/c2sc3ccccc3c2O)n1,32µM*,?,?,?,-14%
O=[N+]([O-])c1ccc(Sc2nccn2Cc2ccccc2)c([N+](=O)[O-])c1,45µM*,?,-33%,?,-13%
O=C(CN1C(=O)C(c2ccc(F)cc2)=NC12CCCCCC2)Nc1ccc(F)c(Cl)c1,0%[59 µM],-19%,21%,-3%,·
O=C(O)c1cccc(-n2cccc2/C=C2/NC(=O)N(c3ccc(Cl)cc3)C2=O)c1,1.4µM*,0.79µM*,1.1µM*,1.8µM*,0.79µM*
Cc1c(-c2nc(-c3ccc4c(c3)[nH]c(=O)n4C)no2)cccc1[N+](=O)[O-],17%[59 µM],-4%,15%[57 µM],4%,·
O=C(NN1C(=O)/C(=C/c2cccs2)SC1=S)c1ccccc1,7%[59 µM],-6%,35%,11%,8%
CCOc1cc(C(=O)NCc2ccc3c(c2)CCN3C(=O)CC)cc(OCC)c1OCC,-5%[59 µM],-4%,40%,1%,·
COc1cccc(-c2cn3c(n2)sc2cc(C(=O)NCc4ccccc4F)ccc23)c1,1%[59 µM],0%,15%,-2%,·
SMILES,G9a block,JMJD2A Tudor,HP1b binding inh,BAZ2B inh,L3MBTL1 block
COc1ccc(/C=N/NC(=O)c2ccoc2C)cc1CN1CCN(c2ccc(F)cc2)CC1,?,?,?,79µM*,·
COc1ccc(CN2CCN(C(=O)c3cccs3)CC2)cc1Br,35µM*,35µM*,?,50µM*,-8%
COc1nccnc1NS(=O)(=O)c1ccc(N/C=C2\CCCCC2=O)cc1,50µM*,-23%,10%,?,-8%
COc1ccc(CNC(=O)C(CCSC)NS(=O)(=O)c2ccc3c(c2)oc(=O)n3C)cc1 (centres undefined),8%[59 µM],-18%,2%,-1%,·
CCOC(=O)c1ccc(NC(=O)CC2C(=O)N(c3ccccc3)C(=O)N2C2CCCCC2)cc1 (centres undefined),-24%[59 µM],-18%,32%,-13%,·
CCN1CCN(c2cc(C)c3cc(NC(=S)NCc4cccs4)ccc3n2)CC1,45µM*,?,-5%[57 µM],-37%,·
COc1ccc(C(C)C(=O)c2ccc(O)cc2O)cc1 (centres undefined),-10%[2.33 µM],·,·,·,·
COc1ccc(N(C)C(=O)CCn2cnc3onc(-c4ccc(F)cc4)c3c2=O)c(OC)c1,-23%[59 µM],-20%,12%,6%[57.1 µM],·
COc1ccc(N(CC(=O)NCCc2ccccc2)C(=O)CCC(=O)Nc2nccs2)cc1,56µM*,-8%,?,-2%,·
c1ccc2c(c1)Nc1ccncc1S2,·,-18%,27%,-26%,34%
Cc1ccc(C)n1C1CCS(=O)(=O)C1 (centres undefined),56µM*,-5%,10%,-7%,1%
CCOC(=O)NC(=O)CSc1ccc(S(=O)(=O)N2CCCCC2)cn1,·,-8%,61%,·,-5%
O=C(COC(=O)c1ccc(F)cc1Cl)NCc1ccco1,?,50µM*,?,50µM*,?
COc1cccc(N2CCN(c3ccc(N4C(=O)CCC4=O)cc3[N+](=O)[O-])CC2)c1,50µM*,?,-20%,?,·
Cc1cc(C)n2c(=S)[nH]nc2n1,1.1µM*,?,8.9µM*,40µM*,-2%
COc1ccc(-c2ccc(N(C)C)cc2)cc1[C@H]1[C@H]2C=CC[C@@H](C)[C@@H]2C(=O)N1Cc1ccccc1,?,5.6µM*,?,?,·
CC1CCN(S(=O)(=O)c2ccc3c(ccn3CCC(=O)NCc3ccccc3F)c2)CC1,-3%[59 µM],-11%,21%,-18%,·
Cc1cc(=O)oc2cc(NC(=O)Cc3ccccc3)ccc12,0%,-25%,14%,-25%,·
COc1ccc(F)cc1S(=O)(=O)Nc1ccc(C)cc1,5%[12.7 µM],0%,11%,4%,13%
O=C1C=CC(=O)N1c1ccc(Nc2ccccc2)cc1,·,50µM*,?,·,·
CCOC(=O)c1sc(NC(=O)OC)c(C(=O)OC)c1C,3%,-7%,27%,2%,14%
O=C(O)c1cccc(NC(=S)NC(NC(=O)c2cccc([N+](=O)[O-])c2)C(Cl)(Cl)Cl)c1 (centres undefined),50µM*,-22%,7%,-38%,·
N#Cc1nc(/C=C/c2ccc(F)cc2)oc1N1CCCCCC1,?,-6%,?,?,·
CC(Oc1ccc(Br)cc1)C(=O)Nc1ccc(S(=O)(=O)NC2=NCCCCC2)cc1 (centres undefined),·,-14%,35%,·,·
COc1ccccc1NC(=O)c1sc(NC(=O)c2ccco2)c(C#N)c1C,-3%[59 µM],-7%,7%,-6%,·

# Assay outcomes as filed in PubChem BioAssay.
